Screening data as filed in PubChem BioAssay.
The list is not random: actives were taken first. Their share in the collection is about 21%.
MRP1 act = H69AR viability gain despite doxorubicin, primary screen, MRP-1 activator project, H69AR cells, CellTiter-Glo; viability rescue; viability increase, % at 10 µM; actives 0.61% (n = 140,000); AID 799, 2007;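 active = viability gain under doxorubicin at or above a set limit, the compound median plus 3 SD, cut at about 4.7% in these data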;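 note: MRP-1 overexpressing cells given doxorubicin 25 µM after compound pretreatment; 18-22 h compound pretreatment then 72 h with doxorubicin before readout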
CYP2C9 act = human CYP2C9 activators, primary screen, biochemical, luminescence | actives 1.4% (n = 96,000) | activation factor at 5 µM | Cytochrome P450 2C9 (Homo sapiens), P11712 | recombinant CYP2C9, luciferin-H conversion; stronger effect = higher value; factor 1 = untreated enzyme, 0 = blocked;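 active = activation factor of 2 or more for CYP2C9 at a 5 µM dose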
CYP2C19 inh = blockers of cytochrome P450 2C19 activity – biochemical, luminescence, ADME assay, primary screen; P33261; CYP2C19 Supersomes, luciferin-H EGE luminescence, 30 min; inhibition, % at 5 µM; actives 21% (n = 96,000); AID 778, 2007;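 active = CYP2C19 inhibition above a set limit at 5 µM in the primary screen, cut at about 50% in these data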
Target sequence (P33261 whole entry, looked up): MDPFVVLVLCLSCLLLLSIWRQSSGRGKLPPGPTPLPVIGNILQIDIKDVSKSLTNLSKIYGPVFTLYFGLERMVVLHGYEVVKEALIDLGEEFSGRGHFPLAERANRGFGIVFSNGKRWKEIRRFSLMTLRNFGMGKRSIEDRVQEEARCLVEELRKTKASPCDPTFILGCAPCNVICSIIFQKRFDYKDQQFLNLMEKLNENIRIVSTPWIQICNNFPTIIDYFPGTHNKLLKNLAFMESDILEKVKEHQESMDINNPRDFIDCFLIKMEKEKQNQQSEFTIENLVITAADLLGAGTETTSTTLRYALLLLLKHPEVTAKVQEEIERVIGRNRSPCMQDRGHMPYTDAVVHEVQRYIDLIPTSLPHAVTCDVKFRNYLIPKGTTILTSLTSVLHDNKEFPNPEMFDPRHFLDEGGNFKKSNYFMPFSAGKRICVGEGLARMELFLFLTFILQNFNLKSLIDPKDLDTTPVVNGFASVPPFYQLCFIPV
CYP2C19 activ = human CYP2C19 activators, primary screen, biochemical, luminescence; Cytochrome P450 2C19 (Homo sapiens), P33261; recombinant CYP2C19, luciferin-H EGE luminescence; stronger effect = higher value; 0 = fully inhibited enzyme, 1 = untreated enzyme; activation factor at 5 µM; 96,000 tested, under 10 active; AID 1025, 2008;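 active = activation factor of at least 2 at 5 µM in the primary screen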
CYP2C9 inh = blockers of cytochrome P450 2C9 activity – biochemical, luminescence, ADME assay, primary screen. P11712. CYP2C9 Supersomes, luciferin-H conversion. inhibition, % at 5 µM. actives 20% (n = 96,000);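 active = blocking of liver enzyme CYP2C9 beyond about 50% at 5 µM, limit read from the data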
MRP reversal = reversal of MRP1-mediated doxorubicin resistance, primary screen, H69AR cells, doxorubicin co-treatment; actives 0.04% (n = 85,000); AID 602, 2007; differential viability (reversal), % at 10 µM; H69AR cells + 2 uM doxorubicin, CellTiter-Glo, 72 h;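 active = viability drop by adding the cancer drug above about 55%, with treated viability meeting a 40% cutoff, limit read from the data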;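 note: larger differential means the compound sensitizes cells more to doxorubicin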
Hits are given with their value; 0 = inactive; - = no result given.

SMILES | MRP1 act | CYP2C9 act | CYP2C19 inh | CYP2C19 activ | CYP2C9 inh | MRP reversal
CCn1c(SCC(=O)Nc2ncc(C(F)(F)F)cc2Cl)nnc1-c1cccc(C)c1 | 0 | - | - | - | - | -
O=C(Nc1nnc(-c2ccccc2Cl)o1)c1ccc(S(=O)(=O)N2CCCCCC2)cc1 | 0 | 0 | 0 | 0 | 54.5 | 0
COC(=O)CC(NC(=O)c1ccc(C)cc1)c1ccccc1 (stereo unspecified) | 0 | 0 | 69.0 | 0 | 0 | 0
CCOC(=O)c1cccc(NC(=O)CSc2nnnn2CC)c1 | 0 | 0 | 55 | 0 | 83 | -
COc1ccccc1CN=Cc1[nH]c2ccc(Br)c(Cl)c2c1O | 0 | 0 | 85 | 0 | 73 | 0
S=c1[nH]nc(-c2ccco2)n1Cc1ccccc1 | 0 | 0 | 0 | 0 | 50 | 0
O=C(CSc1nnc2scc(-c3ccc(Cl)cc3)n12)NCc1ccc2c(c1)OCO2 | 0 | 0 | 0 | 0 | 0 | 0
CC1Cc2ccccc2N1C(=O)CN1C(=O)C(=O)N(Cc2ccccc2)C1=O (stereo unspecified) | 0 | 0 | 0 | 0 | 0 | -
CCCCn1c(SCC(=O)NCc2ccco2)nc2c(sc3ccccc32)c1=O | 0 | 0 | 0 | 0 | 73.6 | 0
COc1ccc(-c2nn(C)c(=O)c3ccccc23)cc1CNC(=O)CN1CCOCC1 | - | - | - | - | - | 0
C/C(CC1(O)C(=O)N(Cc2ccccc2)c2ccccc21)=N\O (stereo unspecified) | 0 | 0 | 50.3 | 0 | 0 | 0
CCc1ccc(NC(=O)C(C)Oc2nnc(-c3cccs3)c(-c3cccs3)n2)cc1 (stereo unspecified) | 0 | 0 | 0 | 0 | 68 | 0
Cc1cc(/C=N/NC(=O)c2ccc(CN3CCOCC3)cc2)c(C)n1-c1ccccc1 | 0 | 0 | 0 | 0 | 0 | -
COc1ccc(OC)c(CN(CCCN2CCOCC2)C(=O)Nc2ccccc2)c1 | 0 | - | - | - | - | 0
CN(C)S(=O)(=O)N1CCN(c2ccccc2Cl)CC1 | 0 | 0 | 92 | 0 | 81 | 0
COc1ccc(N2CCN(c3nc4ccccn4c(=O)c3C=O)CC2)cc1 | 0 | - | - | - | - | -
CNS(=O)(=O)c1cc(NC(C)=O)c(C)cc1C | 0 | - | - | - | - | -
CC(C)C(C)NC(=O)COc1ccc(Sc2ccc(OCC(=O)NC(C)C(C)C)cc2)cc1 (stereo unspecified) | 0 | - | - | - | - | -
O=C(NCC1CCCC(CNC(=O)N2CCc3ccccc32)C1)N1CCc2ccccc21 (stereo unspecified) | 0 | 0 | 86 | 0 | 99 | -
Cc1cc(Br)ccc1SCC(=O)OCC(=O)Nc1ccccc1C#N | 0 | - | - | - | - | -
CCS(=O)(=O)N1CCN(c2ccc(Cl)cc2[N+](=O)[O-])CC1 | 0 | - | - | - | - | -
C=CCNC(=S)N/N=C(\C)c1ccccn1 | 0 | 0 | 0 | 0 | 0 | 0
COc1ccc(N(C)C2=NS(=O)(=O)c3ccccc32)cc1 | 0 | 0 | 72 | 0 | 0 | 0
CC(=O)c1cccc(NC(=O)CN(c2ccccc2F)S(C)(=O)=O)c1 | 0 | 0 | 54 | 0 | 0 | 0
CCOC(=O)Nc1ccc(C)cc1Br | 0 | 0 | 0 | 0 | 0 | 0
SMILES | MRP1 act | CYP2C9 act | CYP2C19 inh | CYP2C19 activ | CYP2C9 inh | MRP reversal
CN(C)c1nc(OCCOC(=O)Nc2ccc(Cl)cc2Cl)nc(N(C)C)n1 | 0 | 0 | 98 | 0 | 53 | -
CSc1cccc(NC(=O)CSc2ccc(C)cc2)c1 | 0 | 0 | 0 | 0 | 0 | 0
CC(=O)Nc1cc(S(=O)(=O)Nc2ccccc2C)c(C)cc1C | 0 | 0 | 51.0 | 0 | 0 | -
COCCOC(=O)c1c(C)oc2ccc(OC(=O)COc3c(F)c(F)c(F)c(F)c3F)cc12 | 0 | 0 | 0 | 0 | 0 | 0
Cc1ccc(NC(=O)C2=C(O)c3ccccc3N(C)S2(=O)=O)cc1 | 0 | 0 | 0 | 0 | 73.4 | -
CC(C)OP(=O)(c1ccc(N(C)C)cc1)C(O)c1c(Cl)cccc1Cl (stereo unspecified) | 0 | 0 | 81 | 0 | 55 | 0
Cc1ccc(N2CC(C(=O)Nc3ccncc3)CC2=O)cc1 (stereo unspecified) | 0 | 0 | 97.6 | 0 | 98.6 | 0
Cc1cccc(NC(=O)c2cc([N+](=O)[O-])ccc2NC2CCCCC2)c1 | 0 | - | - | - | - | -
COc1ccc(-c2cc3nc4c(c(N5CCC6(CC5)OCCO6)n3n2)CCCC4)cc1 | - | - | - | - | - | 0
c1ccc(CNc2ccc3ccccc3n2)nc1 | 0 | 0 | 75.3 | 0 | 0 | 0
COc1ccccc1N(C)S(=O)(=O)c1ccc(C(=O)NC(C)(C)C)cc1 | 0 | 0 | 0 | 0 | 73 | -
CN1CCN(c2ncccc2S(=O)(=O)N2CCCCC2)CC1 | 0 | - | - | - | - | 0
C=CCNC(=O)c1onc(CSc2ccc(F)cc2)c1C(=O)NCCOC | 0 | 0 | 98.5 | 0 | 0 | -
Cc1ccc(-c2noc(CCC(=O)NCCCN3CCN(c4cccc(Cl)c4)CC3)n2)cc1 | 0 | 0 | 0 | 0 | 74 | 0
CCCCn1c(SCC(=O)Nc2cccc(OC)c2)nc2ccc(N3CCOCC3)cc2c1=O | 0 | 0 | 83 | 0 | 96 | 0
Cc1ccc(SCCC(=O)Nc2cccc(N(C)S(C)(=O)=O)c2)cc1 | 0 | 0 | 91.0 | 0 | 83.3 | 0
COc1cc([N+](=O)[O-])ccc1NC(=S)Nc1cc(C(=O)OC(C)C)cc(C(=O)OC(C)C)c1 | 0 | - | - | - | - | -
COc1ccc(-c2nnc(SCc3ccccc3F)o2)cc1 | 0 | 0 | 0 | 0 | 0 | 0
O=C(CN(Cc1ccccc1)C(=O)CCC(=O)Nc1ccccn1)NCc1ccco1 | 0 | 0 | 59 | 0 | 0 | 0
CCCCn1c(SCC(=O)N2CCCC2)nnc1-c1ccccc1 | 0 | 0 | 51.9 | 0 | 0 | -
CCCc1cc(=O)[nH]c(SCc2cc(Cl)ccc2OC(F)F)n1 | 0 | 0 | 0 | 0 | 60.0 | 0
c1ccc(-c2noc(COc3ccc4c(c3)OCO4)n2)cc1 | 0 | 0 | 0 | 0 | 0 | 0
COCCN(CC(=O)Nc1ccc(F)cc1)S(=O)(=O)c1ccc(S(=O)(=O)N2CCCC2)cc1 | 0 | 0 | 0 | 0 | 62.2 | 0
Cc1ccccc1Nc1nc(N)nc(CSc2nc3ccccc3c(=O)n2CCCO)n1 | 0 | 0 | 90.4 | 0 | 99.0 | 0
Cc1cccc(C)c1OCCCCc1c(C)n[nH]c1C | 0 | 0 | 59.9 | 0 | 70.1 | 0
Cc1nc2cc(CC(=O)O)ccc2o1 | 0 | 0 | 0 | 0 | 0 | -
COc1ccc(S(=O)(=O)N(C)c2c(C)n(C)n(-c3ccccc3)c2=O)cc1OC | 0 | 0 | 71 | 0 | 0 | 0
CCOc1ccc(OCC)c(NC(=O)CN2CCC(NC(=O)c3cccc(F)c3)CC2)c1 | 0 | 0 | 74 | 0 | 68 | 0
